Coupling enz: coupling enzyme interference in Giardia aldolase counter-screen; coupling enzyme system counterscreen, AmpLite Red fluorescence; activity change, negative = inhibition, % at 58.2 µM, hits read low; 290,000 tested, 0.67% active; AID 2472; in the data active means activity change below about -30%; further: on the % scale 0 is the no-effect control and ±100 the full control effect
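Compounds tested against the coupling enzymes alone at 57.5 uM final; readout was AmpLite Red fluorescence (525/598 nm) after 20 min at RT.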
RXFP1 antagonist: antagonists of human relaxin receptor RXFP1; HEK293-RXFP1, relaxin-stimulated cAMP HTRF, 30 min; stronger effect = lower value; activity change, negative = inhibition, % at 57.5 µM; AID 1259400; Q9HBX9; 350,000 tested, 0.59% active;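 active means activity change of -60% or lower, but not beyond a set lower limit; inconclusive means change between -60% and -40%, or beyond the set limit; inactive means change above -40%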; further: on the % scale 0 is the no-effect control and ±100 the full control effect
Target sequence (Q9HBX9 whole entry, looked up): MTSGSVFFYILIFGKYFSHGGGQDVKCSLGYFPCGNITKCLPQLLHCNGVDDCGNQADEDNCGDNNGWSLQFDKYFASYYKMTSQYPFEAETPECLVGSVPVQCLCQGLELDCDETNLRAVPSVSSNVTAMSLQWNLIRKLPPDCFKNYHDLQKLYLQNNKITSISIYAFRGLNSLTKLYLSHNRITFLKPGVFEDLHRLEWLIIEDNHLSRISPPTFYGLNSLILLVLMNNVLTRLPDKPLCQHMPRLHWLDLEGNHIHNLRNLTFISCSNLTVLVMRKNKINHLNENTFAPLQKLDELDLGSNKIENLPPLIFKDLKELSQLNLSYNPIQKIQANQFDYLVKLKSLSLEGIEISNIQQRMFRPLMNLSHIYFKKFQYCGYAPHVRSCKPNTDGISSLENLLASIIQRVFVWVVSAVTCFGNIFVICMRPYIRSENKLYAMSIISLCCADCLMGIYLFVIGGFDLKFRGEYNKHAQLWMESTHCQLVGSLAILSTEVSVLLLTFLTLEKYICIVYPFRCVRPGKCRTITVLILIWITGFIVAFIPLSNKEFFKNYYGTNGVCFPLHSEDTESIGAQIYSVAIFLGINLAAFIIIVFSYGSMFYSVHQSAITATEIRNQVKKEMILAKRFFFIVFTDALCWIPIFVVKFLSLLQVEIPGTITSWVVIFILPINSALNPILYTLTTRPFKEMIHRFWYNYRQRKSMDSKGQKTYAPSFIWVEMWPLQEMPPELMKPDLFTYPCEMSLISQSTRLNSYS
gsp ag: agonists of gsp mutant (McCune-Albright syndrome); Potency, µM (titrated, usually from 76.9 µM), without a hit: at the top dose activation (cAMP increase), usual class: activators; 340,000 tested, 0.13% active; AID 624287; gsp mutant cells, cAMP HTRF, 30 min; active means well fitted activation curve with a large enough effect; inconclusive means small, poorly fitted or top-dose-only effect, or another doubt; inactive means no such curve, though single readings can be large or run the other way; cell line not stated here;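 further: phosphodiesterase inhibitor Ro 20-1724 added with compounds to block cAMP breakdown; potency means the concentration at half of the fitted maximal effect; nearly all actives have a fitted effect of over 60% in size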
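Cells in DMEM/10% FBS with G418 were pretreated with compounds in DMSO plus […] (300 uM stock) for 30 min at 37C. cAMP was measured by HTRF (cAMP-d2 plus anti-cAMP antibody-K) after 30 min at room temperature.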
RXFP1 ag: activates the human relaxin receptor RXFP1; Q9HBX9; HEK293T-RXFP1 cAMP TR-FRET, 30 min; response scale: percent of porcine relaxin response, buffer zero; AID 2676; Potency, µM (titrated, usually from 57.5 µM), for inactives: at the highest dose activation, most hits filed as activators; 370,000 tested, 0.3% active; active means well fitted activation curve with a large enough effect; inconclusive means small, poorly fitted or top-dose-only effect; further: potency means the concentration at half of the fitted maximal effect; on the % scale 0 is the no-effect control and ±100 the full control effect; nearly all actives have a fitted effect of over 60% in size
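HEK293 cells stably expressing RXFP1, treated 30 min at 37C with compounds plus PDE4 inhibitor Ro 20174; cAMP measured by HTRF TR-FRET. Normalized to buffer and 29 nM porcine relaxin; EC50 by Hill fit.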
Giardia killer: Giardia lamblia killing; Giardia lamblia trophozoite viability; AID 540267; activity change, % at 7.66 µM, hits read low; 340,000 tested, 0.15% active; in the data active means activity change below about -80%; inconclusive means between about -30% and that limit;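 further: parasites exposed to compound for two days anaerobically before the ATP read; on the % scale 0 is the no-effect control and ±100 the full control effect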
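Media and compound were dispensed first, then trophozoites at 100 cells/well; plates sat 48 hrs at 37 deg C without oxygen before ATP luminescence reagent was added and read after 15-30 min at room temperature.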
gsp antagonist: antagonists of gsp mutant (McCune-Albright syndrome) | gsp-mutant cells, cAMP HTRF, 30 min | Potency, µM (series often up to 76.9 µM), without a hit: at the highest dose activity change, negative = inhibition, usual class: inhibitors | 340,000 tested, 0.4% active; calls by dose curve; cell line not stated here;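 further: intracellular cAMP measured with PDE inhibitor Ro 20-1724 present during compound exposure; potency means the concentration at half of the fitted maximal effect; on the % scale 0 is the no-effect control and ±100 the full control effect; nearly all actives have a fitted effect of over 65% in size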
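Cells in G418 medium, seeded 16-24 h, 37C; buffer exchange to DPBS + 1 mM CaCl2, 0.5 mM MgCl2, 0.05% BSA; cpds in DMSO + […] (300 uM stock), 30 min 37C; HTRF cAMP detection.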
Starred values were filed as active, the others as inactive; ? = inconclusive; . = no result given; [ ] = another dose, or the depositor's remark. An excerpt weighted towards active compounds, which were near 1.6% of everything screened.

SMILES | Coupling enz | RXFP1 antagonist | gsp ag | RXFP1 ag | Giardia killer | gsp antagonist
CCOc1ccc(/C=C/[N+](=O)[O-])c2ccccc12 | -7 | -69* | 5% | 2% | -16 | -2%
CCOC(=O)c1sc(NC(=O)CSc2nc(C)cc(C)n2)c(C#N)c1C | . | -5 | 1% | 3% | 2 | -12%
CN(C)c1ccc(Cc2cc3c(O)ccc(O)c3cc(Cc3ccc(N(C)C)cc3)c2=O)cc1 | . | -107* | -49% | . | -18 | -15%
Cc1cc(C(=O)OCC(=O)c2ccc(Br)s2)no1 | 2 | 4 | 35µM* | ? | -5 | 26%
CC(C)[N+]1(C)[C@@H]2CC[C@H]1CC(OC(=O)[C@@H](CO)c1ccccc1)C2 (stereo not given in full) | 1 | . | . | . | . | .
Cc1c(NS(=O)(=O)c2cccs2)cccc1-c1nc2cccnc2s1 | 7 | 8 | -11% | 6% | -27 | -7%
O=C(Cn1ccnc1[N+](=O)[O-])NCc1ccccc1 | . | 8 | . | 0% | -83* | -4%
COc1cc(/C=C2\SC(=O)N(CCN)C2=O)ccc1OS(=O)(=O)c1cc(C)ccc1C | 0 | -72* | 13%[15.4 µM] | -2% | -3 | 10%
CO[C@H]1COC(=O)CCC[C@@H](C)[C@H](OC)COC(=O)[C@H]2CCCN2C(=O)C/C=C\[C@@H]1C | 1 | . | . | . | . | .
COC(=O)c1cnn(C(=O)c2ccccc2Br)c1N | -37* | 23 | -2% | 0% | 3 | -2%
Cn1c(=O)c(Oc2ccc(Cl)cc2)c(O)c2ccccc21 | 11 | -3 | 18% | 4% | 10 | -18%
CC(=O)N1c2ccc(S(=O)(=O)N3CCC(C(=O)NCCc4ccc(Cl)cc4)CC3)cc2CC1C (stereo not given) | . | 25 | ? | 0% | 13 | 35µM*
CCCn1c(C(O)c2ccc(OC)c(OC)c2)nc2ccccc21 (stereo not given) | 0 | 2 | 8% | 1% | -11 | 8%
Cc1ccc(S(=O)(=O)N[C@H]2COC(=O)[C@@H](C)COC(=O)C/C=C\[C@H]2C)cc1 | 1 | . | . | . | . | .
Brc1ccc(-c2cn3c(n2)CCc2ccc4cccnc4c2-3)cc1 | -31* | -13 | -34% | 4% | 4 | -4%
COC(=O)NC(/C(C(=O)OC)=C(\C)NCc1ccccc1)c1ccc(F)cc1 (stereo not given) | -4 | . | . | . | . | .
O=C(NCc1nnnn1-c1ccc(F)cc1)c1ccc([N+](=O)[O-])o1 | . | 25 | 14%[15.4 µM] | -2% | -95* | 2%
CCOC(=O)N1CCN(C(=O)CSCC(=O)Nc2nc(-c3ccc(Cl)s3)cs2)CC1 | -3 | -18 | -29% | 1% | -14 | 25µM*
Cc1ccc([N+](=O)[O-])cc1S(=O)(=O)N1CCn2cccc2C1c1ccccc1F (stereo not given) | . | 5 | . | 0% | . | .
CCOC(=O)C(C(=O)Nc1ccccc1)C1CCCCC1 (stereo not given) | 3 | 0 | -3% | 2% | 17 | -7%
C/C(=N/NC(=O)c1sc(NS(=O)(=O)c2ccc(C)cc2)nc1C)c1sc(N)nc1C | 3 | 8 | 3%[15.4 µM] | 2% | -2 | -22%
O=c1cccccc1NCc1ccccc1 | -39* | 6 | 10% | -1% | -5 | 2%
Cc1noc(-c2ccc(N(C)Cc3ccccc3)c([N+](=O)[O-])c2)n1 | . | . | . | 5% | . | .
Cc1ccc(S(=O)(=O)Cc2ccc(C(=O)NC3CCCC3)o2)cc1 | -3 | 9 | 14% | 1% | -16 | 2%
COc1ccc2cc(/C=C3\SC(=S)NC3=O)c(N3CCOCC3)nc2c1 | 10 | -19 | 24% | 4% | -13 | 35µM*
SMILES | Coupling enz | RXFP1 antagonist | gsp ag | RXFP1 ag | Giardia killer | gsp antagonist
N#Cc1c(-c2ccccc2)nc(SCC(=O)Nc2nnc(C(F)(F)F)s2)[nH]c1=O | 23 | 22 | ? | 18µM* | -21 | 1%
Cc1ccc(/C=C2\SC(=S)N(CCC(=O)NNC(=O)c3ccccc3O)C2=O)cc1 | -1 | -3 | 15% | 1% | 3 | 1%
Cc1ccc(C(=O)NCC(=O)OCC(=O)c2ccc(Cl)s2)cc1 | . | -4 | 20% | 7% | 15 | 11%
Cc1nc2cc(-c3ccc(Cl)cc3)nn2c(NCCN(C)C)c1C | 0 | -9 | -2% | 16% | -96* | 6%
COc1cc(CNc2ncnc3ccc(-c4c(C)noc4C)cc23)cc(OC)c1OC | 2 | . | . | . | . | .
Cc1ccc(NC(=S)NNC(=O)c2cccc([N+](=O)[O-])c2)cc1Cl | 2 | -7 | 21% | 3% | -18 | -16%
CN1/C(=C\C(=O)c2ccco2)C(C)(C)c2ccccc21 | -7 | -86* | -9% | 0% | 14 | 35µM*
CC(C)Cc1ccc(C(C)C(=O)OCc2ccccn2)cc1 (stereo not given) | . | -32 | . | . | . | .
COc1cccc(CNS(=O)(=O)c2ccc(S(=O)(=O)N3CCCC3)cc2)c1 | -53* | -27 | -6%[15.4 µM] | -1% | 5 | 6%
COC(=O)c1cccc(NC(=O)Nc2ccc(Cl)cc2)c1 | 3 | -13 | 3%[15.4 µM] | -1% | -6 | 2%
Cc1c(C(=O)NN2CCCCC2)nn(-c2ccc(Cl)cc2Cl)c1-c1ccc(Cl)cc1 | . | -71* | . | . | . | .
CNC(=O)C[C@H]1C(=O)N(Cc2ccccc2)C[C@@H]1Cc1ccccc1 | . | 0 | -57% | . | . | .
COC(=O)c1cnn(C(=O)c2cc(OC)ccc2Br)c1N | 3 | 2 | 11% | -4% | 6 | 1%
Cc1cccc(NC(=O)/C(C#N)=C\c2cc(C)n(-c3ccc(C(=O)O)cc3)c2C)c1 | 6 | -35 | 5% | -1% | -12 | 25µM*
O=C(O)CCCn1cc(NC(=O)c2cccc(F)c2)cn1 | 4 | -11 | 2%[15.4 µM] | -1% | -6 | 4%
Cc1ccc(C)n1-c1ccccc1N | -56* | . | . | 0% | . | .
CC(C)(CC(=O)O)CC(=O)Nc1ccccc1Oc1ccccc1 | -2 | 1 | -7% | 1% | -10 | -12%
COCCNCCCOc1ccc(C)cc1Br | -5 | -9 | -75% | -2% | -8 | 35µM*
N/C(=N\OC(=O)c1cccs1)C1(c2ccc(Cl)cc2Cl)CC1 | 3 | -115* | -9%[15.4 µM] | 1% | 0 | 8%
O=S(=O)(/N=C/c1c(O)ccc2ccccc12)c1cccs1 | -50* | . | . | -1% | . | .
